“And” between values parts separate entries of the source, which are not always exact repeats. Equal values may be shown once. About 64,000 (15%) of roughly 420,000 compounds were called active. Roughly 27% stayed inconclusive and do not appear here. The call rests on the fitted dose curve; in most records, active means well fitted inhibition curve with a large enough effect; inconclusive means small, poorly fitted or top-dose-only effect; inactive means flat fitted curve, though single readings scatter. The list is a sample of the results. A call without a number means that no potency is given here. Peptide text beside a SMILES is read from it.

97 compounds from PubChem BioAssay AID686978 (National Center for Advancing Translational Sciences (NCATS), 2013) can be followed below.
Potency means the concentration at half of the fitted maximal effect.

The nature of this test: qHTS for Inhibitors of human tyrosyl-DNA phosphodiesterase 1 (TDP1): qHTS in cells in absence of CPT. Further: nearly all actives have a fitted effect of over 55% in size. Conditions: DT40 Tdp1-/- hTDP1 cells, no CPT, ATP luminescence, 48 h; activity change, negative = growth inhibition: at 46.2 µM (top of the series). Summed up:
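Chicken DT40 Tdp1-/- cells stably complemented with human TDP1 were seeded at 400 cells/well with DMSO in place of 20 nM camptothecin. After compound pinning, cells grew at least 48 hr at 37 °C; viability read by CellTiter-Glo luminescence.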
Consider `Nc1[nH][nH]c(=O)c1N=Nc1ccc2c(c1)OCO2`, for which the Potency result is “inactive”. Consider `Cc1cccc(OCC(=O)NCC(=O)N/N=C/c2ccc(N(C)C)cc2)c1`, for which the Potency result was “inactive”. The result for `Cc1nc2cc(NC(=O)NCc3ccccc3)ccc2o1` reads “inactive”. Turning to `Fc1cccc(/C=N\N=C/c2cccc(F)c2)c1`, the Potency entry was “inactive”. For `Cc1cc(Oc2ccc(Cl)cc2)nc(SCC(=O)c2ccccc2)n1`, the Potency is 23.1 µM (active). Take `Fc1ccc(Nc2nc(SCc3ccccc3Cl)nc3ccccc23)cc1`: the Potency was 16.4 µM (active). In the case of `Nc1ccccc1-c1nc2ccncc2[nH]1`, the Potency result was “inactive”.

For `Cc1cc(O)ccc1NC1=CC(=O)CC(C)(C)C1`, the Potency entry was “inactive”. The entry for `Cc1ccc(Cl)cc1NC(=O)c1ccccn1` is “inactive”; for `CC(=O)OCc1cc(=O)n(C)c(=O)n1C` it is “inactive”. Consider `O=C(Nc1ccc(N2C(=O)c3cccc4cccc(c34)C2=O)cc1)c1ccc(N2CCCCC2)c([N+](=O)[O-])c1`, for which the Potency was 7.31 µM (active). The entry for `O=C(NCCc1ccccc1)c1ccc(NC2=NC3CS(=O)(=O)CC3S2)cc1` (configuration not stated) is “inactive”; for `COc1ccc(C(=O)Nc2ccccc2C(=O)N/N=C/c2ccc(O)c(OC)c2)cc1` it is 20.6 µM (active).

As for `COc1ccc(NC(=O)CCn2ccnc2)c(OC)c1`, the Potency entry was “inactive”. The result for `O=C(NCc1ccccc1Cl)C1CCCN1S(=O)(=O)c1ccc(F)cc1` (configuration not stated) reads “inactive”.

As for `CCN(CC)c1ccc(/C=N/NC(=O)CNC(=O)c2cccnc2)cc1`, the Potency result is “inactive”.

As to `CC(C)NC(=O)NCCCCCCS(C)=O` (configuration not stated), the Potency entry was “inactive”.

Take `CC(=O)c1cccc(-n2nnnc2SCC(=O)NNC(=O)C2CCCCC2)c1`: the Potency result is “inactive”. The entry for `N=c1c2c3c(sc2ncn1N)CCCCC3` is “inactive”.

As for `CCC(C(=O)N1CCN(S(=O)(=O)c2sc(C(=O)O)c(C)c2C(=O)O)CC1)c1ccccc1` (configuration not stated), the Potency entry is “inactive”.

Regarding `O=C(NCCCn1ccnc1)c1ccccc1F`, the Potency entry was “inactive”. The result for `O=C(O)/C=C\C(=O)Nc1ccc(OCc2ccccc2)cc1` reads “inactive”. Take `CCN(CC)C(CNC(=O)CSc1nnnn1-c1cccc(F)c1)c1ccco1` (configuration not stated): the Potency entry was “inactive”. With `CN1CCN(c2ccc(NC(=O)c3cc(Cl)c4c(c3)OCCO4)cc2)CC1`, the Potency was 29.1 µM (active). The entry for `Cc1cc(=O)n2c3c(cccc13)CCC2` is “inactive”; for `O=[N+]([O-])c1ccccc1S(=O)(=O)Nc1cccc2cccnc12` it is 2 µM (active) and 2.59 µM (active); for `O=S1(=O)CCOC[C@H](Cc2ccccc2)N1Cc1ccccc1Br` it is “inactive”.

On to `CCOC(=O)c1cccc(NS(=O)(=O)c2cc(-c3cnc(C)o3)ccc2OC)c1`, for which the Potency was 6.51 µM (active). For the compound `COC(C(=O)Nc1ccc(C(C)=O)cc1)c1ccccc1` (configuration not stated), the Potency result is “inactive”. For the compound `O=C(OCCOc1ccccc1F)c1cc(S(=O)(=O)N2CCOCC2)ccc1F`, the Potency result was “inactive”. The figure for `C=CCn1c(SCc2c(C)noc2C)nc2sc3c(c2c1=O)CCC(C)C3` (configuration not stated) is 16.4 µM (active); for `CCCc1ccc(OCC(O)CN2CCN(C(=O)OCC)CC2)cc1` (configuration not stated) it is “inactive”; for `Clc1ccc(Cc2nnc(-c3cccs3)o2)cc1` it is “inactive”. The result for `O=C(CNS(=O)(=O)c1ccc2ccccc2c1)Nc1ccc(F)c(F)c1F` reads “inactive”; that for `CCCNC(=O)c1cc(C2CCCN(C(=O)c3ccc4c(c3)CCO4)C2)on1` (configuration not stated), “inactive”; that for `Cc1oc(-c2cccc(NC(=O)c3ccccc3)c2)nc1CNC(=O)c1cnc2ccccn2c1=O`, “inactive”. The result for `CCC1CCCCN1C(=O)CSc1nc(C)cc(C)n1` (configuration not stated) reads “inactive”; that for `Cc1cc2cc3n(c2nn1)N=C(Cl)CC3`, 11.6 µM (active). Consider `O=c1[nH]c(CCl)nc2cc(-c3ccc(Cl)cc3)sc12`, for which the Potency is 2.31 µM (active).

With `Cc1cccc(N2CCN(C(=O)CCn3c(=O)c4cccn4c4cccnc43)CC2C)c1` (configuration not stated), the Potency is 3.66 µM (active). In the case of `COc1cc(C=NNC(=O)c2cccnc2)ccc1OC(=O)c1ccccc1F`, the Potency result is “inactive”. The result for `O=c1[nH]c(-c2cccs2)nc2ccccc12` reads “inactive”; that for `CCC(=O)Nc1ccc(-c2ccc(N3CCCCC3)nn2)cc1`, “inactive”; that for `O=c1c2ccccc2ncn1CCCCOc1ccccc1F`, “inactive”. In the case of `CCOCC(=O)Nc1ncc(S(=O)(=O)c2ccc([N+](=O)[O-])cc2)s1`, the Potency entry was “inactive”.

Consider `Cc1cc(C)nc(N(C#N)CC(=O)Nc2ccccc2)n1`, for which the Potency result is “inactive”. The entry for `Cc1cc(C)c(C#N)c(N2CCC(C(N)=O)CC2)n1` is “inactive”. On to `Cc1ccc(S(=O)(=O)N2[C@@H](c3ccc(Br)cc3)C(C(=O)O)=C[C@H]2CC2CCCC2)cc1`, for which the Potency result was “inactive”. As for `O=C(COC(=O)c1cccc(Cl)c1Cl)NC1CCCCCC1`, the Potency entry was “inactive”. The result for `Nc1scc(-c2ccncc2)c1Cl` reads “inactive”; that for `C=CCSc1nnc(Cn2c(=O)sc3ccccc32)n1C`, “inactive”; that for `O=C(c1ccc(F)cc1)c1cn(Cc2ccc(F)cc2)c2cc3c(cc2c1=O)OCCO3`, “inactive”. The result for `CCOC(=O)c1ccc(NC(=O)Cn2cnc3cc(C)c(C)cc32)cc1` reads 0.517 µM (active); that for `COC(=O)[C@@H](NC(=O)Nc1cc(Cl)ccc1C)C(C)C`, “inactive”; that for `CC(C)N1C(=O)N(c2ccccc2)C(C)(O)CC1(C)C` (configuration not stated), “inactive”. The figure for `CCCNc1ncnc2sc(C)c(C)c12` is 13 µM (active); for `Cc1ccc(NC(=O)CN2CCC(C(N)=O)CC2)cc1[N+](=O)[O-]` it is “inactive”; for `CC(C)NC(=O)C(c1ccc(F)cc1)N(C(=O)CCC(=O)Nc1ccccn1)c1ccccc1F` (configuration not stated) it is “inactive”.

With `O=C(NCCCN1CCOCC1)c1cn(-c2ccccc2)nc1-c1ccc(F)cc1`, the Potency result is “inactive”. The entry for `CC(=O)N(OCc1ccc(OC(C)C)c(Cl)c1)C(C)=O` is “inactive”. The result for `COc1ccccc1C1=CC(=O)CCC1` reads “inactive”; that for `CCN(CCCNC(=O)C1CCN(S(=O)(=O)c2cnc[nH]2)CC1)c1ccccc1`, “inactive”. With `CCc1oc(-c2ccc(OC)cc2)c(C(=O)OCCCCCO)c1C(C)OCCO` (configuration not stated), the Potency is 16.4 µM (active). The entry for `COc1ccccc1OCCCCCCN1CCN(C)CC1` is “inactive”. Take `Cc1cccc(N(C(=O)Cn2nnc(-c3ccc(C)o3)n2)C(C(=O)NC2CCCC2)c2ccncc2)c1` (configuration not stated): the Potency result is “inactive”. In the case of `CN(C(=O)CSc1nc2ccccc2n1Cc1ccccc1C#N)c1ccccc1`, the Potency is 18.4 µM (active).

As for `COc1ccc(C2C(C#N)=C(N)N(c3ncn[nH]3)C3=C2C(=O)CCC3)cc1` (configuration not stated), the Potency result is “inactive”. As for `Oc1ccc(/C=N/NC2=NCCCCC2)c(O)c1`, the Potency entry is “inactive”.

`Cc1cc(C)n2nc(C(=O)NC(C)(C)C)nc2n1`: the Potency entry is “inactive”. The result for `Cc1nnsc1C(=O)NCc1c(F)cccc1Cl` reads “inactive”; that for `CCOC(=O)CSc1nnc(-c2cccc(Br)c2)o1`, “inactive”; that for `C/C=C/C(=O)Nc1nnc(C(C)C)s1`, “inactive”. The entry for `CCCNC(=O)C1CC(=O)N(c2ccc(OCc3ccccc3)cc2)C1` (configuration not stated) is “inactive”. Turning to `COc1ccc(Cl)cc1C(=O)NCC#N`, the Potency entry was “inactive”. Regarding `COc1c(C(C)C)oc2cc3oc(=O)ccc3cc12`, the Potency result is “inactive”.

Take `CN(Cc1ccccn1)Cc1nc(-c2ccc(Cl)cc2)no1`: the Potency result was “inactive”. The result for `Cc1cc(NC(=O)c2cc3ccccc3o2)no1` reads “inactive”. The result for `CCc1ccc(NC(=O)COC(=O)c2cccs2)cc1` reads “inactive”.

As to `CCCCN(C)CCNC(=O)CSCc1ccc(C)cc1`, the Potency entry was “inactive”. The entry for `COc1ccc(NC(=O)NC2CC3CCCC(C2)N3Cc2ccccc2)cc1` (configuration not stated) is “inactive”. The result for `C[C@H]1CN([C@@H](C)CO)S(=O)(=O)c2ccc(Br)cc2O[C@H]1CN(C)C(=O)c1cnccn1` reads “inactive”. Turning to `CCn1c(/C=C/c2ccc([N+](=O)[O-])o2)nc2ccccc2c1=O`, the Potency was 2.59 µM (active). The entry for `O=c1nc2s/c(=C\c3ccco3)c(=O)n2nc1Cc1ccccc1` is “inactive”. Take `COc1ccc(C(=O)NCCc2ccc(S(N)(=O)=O)cc2)cc1OC`: the Potency entry is “inactive”.

As for `Cc1ccc(S(=O)(=O)N(C)C)cc1NC(=O)C(C)OC(=O)c1ccc2ccccc2n1` (configuration not stated), the Potency entry is “inactive”. For `Cc1oc(-c2ccccc2Cl)[n+]([O-])c1C`, the Potency is 23.1 µM (active). The entry for `O=C(CCc1cn(Cc2ccc(F)cc2)c2ccccc12)NC1CCCCC1` is “inactive”; for `CC(C)C[C@@H](NC(=O)[C@H]1CCCN1C(=O)Cc1ccccc1)C(N)=O` (HELM PEPTIDE1{[O=C(Cc1ccccc1)[*:2]].[dP].[dL].[am]}$$$$V2.0) it is “inactive”; for `Cc1cc([N+](=O)[O-])nn1CCCC(=O)Nc1cccnc1Cl` it is “inactive”. The entry for `Clc1ccc(N/N=C/c2cccs2)nn1` is “inactive”. The result for `CSC(=S)N/N=C/c1c[nH]c2ccccc12` reads 0.92 µM (active). Consider `Cc1nc(-c2ccc(F)cc2)c(CC(=O)Nc2cccc(S(=O)(=O)N3CCOCC3)c2)s1`, for which the Potency result is “inactive”.

On to `CCCCCCOc1ccc(OC(=O)c2cccnc2)cc1`, for which the Potency was 13 µM (active). With `Cc1cc(C(=O)NC2CCCc3c2cnn3-c2cccc(C)c2C)c(C)o1` (configuration not stated), the Potency was 8.2 µM (active). The entry for `COCCNC(=O)CN(C(=O)CCC(=O)Nc1cc(C)on1)c1ccc(C)cc1C` is “inactive”; for `CCOc1ccccc1NC(=O)C1CCCN(C(=O)Nc2ccccc2)C1` (configuration not stated) it is “inactive”. The entry for `C[C@@H]1CN([C@@H](C)CO)S(=O)(=O)c2ccc(-c3ccc(C(=O)N(C)C)cc3)cc2O[C@@H]1CN(C)Cc1ccccc1C(=O)O` is “inactive”.
